From article PMC13083723 (Patterns, 2026)
Among all 5,400 compounds or so, about 190 (3.5%) showed an effect of 50% or more. For the sample, strong results were picked, then their nearest neighbours and some compounds at random. Positions of bridges follow the written chain, without caps; N, C: chain ends. Non-standard residues stand in square brackets, D forms with d. Residues, ends and D or L forms follow the SMILES beside them. *: point of attachment. X1 = CCC(C)C(N)C1=NC(C(=O)*)CS1; dOrn = NCCC[C@@H](N)C(=O)O

Each molecule was assayed on Vero-E6 (assay: primary screen, phospholipidosis by LipidTOX staining; higher = more effect of the substance). Conditions: 10 µM.
In short: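 Single-concentration screen at 10 μM, with DMSO 0.1 v/v % and amiodarone 10 μM as controls. Read-out is LipidTOX Red phospholipid staining, which tolerates aldehyde fixation, in Vero-E6 cells.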
In the case of `COc1cc2ncnc(Nc3ccc(Cl)cc3F)c2cc1OC`, the result_ITMP is reported as -0.91%. In the case of `Cc1ccc(C(=O)N(CCCN)[C@@H](c2nc3cc(Cl)ccc3c(=O)n2Cc2ccccc2)C(C)C)cc1`, the result_ITMP is reported as 75.7%. Molecule `CN1CCC(=C2c3ccccc3CCc3sccc32)CC1` has a result_ITMP of 42.6%. With `COc1ccc(CCN(C)CCc2ccc(OC)c(OC)c2)cc1OC` the result_ITMP was -1.15%. Work on `NCCC(O)(P(=O)([O-])O)P(=O)([O-])O` yielded a result_ITMP of -8.19%. `CC(N)Cc1c[nH]c2ccc(O)cc12` (stereo not shown) showed a result_ITMP of -1.42%. `COCCCOc1ccnc(CS(=O)c2nc3ccccc3[n-]2)c1C` (stereo not shown) showed a result_ITMP of -0.77%. Work on `Cc1c(S(=O)(=O)[O-])oc2c1C(=O)C(=O)c1c-2ccc2c1CCCC2(C)C` yielded a result_ITMP of -1.56%. `CCCCc1oc2ccccc2c1C(=O)c1cc(I)c(OCCN(CC)CC)c(I)c1` was tested, and the result_ITMP was 55.1%. Work on `CN(C)CCOc1ccc(/C(=C(/CCCl)c2ccccc2)c2ccccc2)cc1` yielded a result_ITMP of 20.4%. In the case of `CN1CCN(CC/C=C2/c3ccccc3Sc3ccc(S(=O)(=O)N(C)C)cc32)CC1`, the result_ITMP is reported as 61.9%. With `CSCCC(N)C(=O)O` (stereo not shown) the result_ITMP was -3.06%. Molecule `CO[C@@]12[C@@H]3NC3CN1C1=C(C(=O)C(N)=C(C)C1=O)[C@@H]2COC(N)=O` (stereo partly shown) has a result_ITMP of 0.39%. Molecule `O=C([O-])C1=C(CSc2nnnn2CS(=O)(=O)[O-])CS[C@@H]2[C@H](NC(=O)[C@H](O)c3ccccc3)C(=O)N12` has a result_ITMP of 0.51%. Work on `C1Cc2[nH]nc(-c3nnn[nH]3)c2C1` yielded a result_ITMP of -1.64%. Molecule `COCc1nc2c(=O)n(C)c(=O)n(CC(C)C)c2[nH]1` has a result_ITMP of -0.95%. For `CC(=O)N[C@@H]1C[C@H](O)[C@@H](CO)O[C@H]1O[C@H]1[C@H](O)[C@@H](O)[C@H](O)O[C@@H]1C(=O)[O-]`, the result_ITMP was -0.41%. With `C=C[C@@]1(C)CC(=O)[C@]2(O)[C@@]3(C)[C@@H](O)CCC(C)(C)[C@@H]3[C@H](O)[C@H](OC(C)=O)[C@@]2(C)O1` the result_ITMP was -2.23%. `CC[C@]1(O)C[C@H]2C[N@](CCc3c([nH]c4ccccc34)[C@@](C(=O)OC)(c3cc4c(cc3OC)N(C)[C@H]3[C@@](O)(C(N)=O)[C@H](O)[C@]5(CC)C=CCN6CC[C@]43[C@@H]65)C2)C1` showed a result_ITMP of 9.74%. Work on `CCCN(CCC)C(=O)C(CCC(=O)[O-])NC(=O)c1ccccc1` (stereo not shown) yielded a result_ITMP of -3.27%. `c1ccc(CNCc2ccc(CN3CCCNCCNCCCNCC3)cc2)nc1` was tested, and the result_ITMP was -2%. In the case of `Nc1c(CC(=O)[O-])cccc1C(=O)c1ccc(Br)cc1`, the result_ITMP is reported as 0.95%. Molecule `COc1ccc2cccc(N3CCN(CCNC(=O)c4ccc(F)cc4)CC3)c2c1` has a result_ITMP of 14%. With `COc1ccc(CCN(C)CCCOc2ccc(S(=O)(=O)c3c(C(C)C)c4ccccc4n3C)cc2)cc1OC` the result_ITMP was 84.7%. With `C[C@]12CCC(=O)C=C1CC[C@@H]1[C@@H]2[C@@H](O)C[C@]2(C)C(=O)CC[C@@H]12` the result_ITMP was -4.8%. In the case of `CN1CCN(c2ccc(Nc3ncc4cc(C#N)c(=O)n(C5CCCC5)c4n3)cc2)CC1`, the result_ITMP is reported as -0.88%. Work on `CCSc1ccc2c(c1)N(CCCN1CCN(C)CC1)c1ccccc1S2` yielded a result_ITMP of 59.1%. Molecule `CCOc1ccc(S(=O)(=O)[O-])c2cccnc12` has a result_ITMP of -2.55%. `C=C1C(=O)O[C@@H]2[C@H]3C(C)=CC[C@@]34O[C@@]4(C)CC[C@@H]12` showed a result_ITMP of 2.15%. In the case of `O=C([O-])P(=O)([O-])[O-]`, the result_ITMP is reported as -2.03%. Work on `O=C(N[C@H]1CN2CCC1CC2)c1cnc2ccsc2c1O` yielded a result_ITMP of -2.55%. `CCC(C)C(N)C1=NC(C(=O)N[C@@H](CC(C)C)C(=O)N[C@H](CCC(=O)[O-])C(=O)N[C@H](C(=O)N[C@H]2CCCCNC(=O)[C@H](CC(N)=O)NC(=O)[C@@H](CC(=O)[O-])NC(=O)[C@@H](Cc3cnc[nH]3)NC(=O)[C@@H](Cc3ccccc3)NC(=O)[C@@H]([C@H](C)CC)NC(=O)[C@@H](CCCN)NC2=O)[C@@H](C)CC)CS1` (stereo partly shown) (X1-L[dE]IK[dOrn][dI][dF][dH][dD]N; lactam 4-C) gave a result_ITMP of -3.81%. In the case of `O=C(NCCN1CCC2(CC1)C(=O)NCN2c1cccc(F)c1)c1ccc2ccccc2c1`, the result_ITMP is reported as 55.1%. Work on `O=C(CCCN1CCC(O)(c2ccc(Cl)cc2)CC1)c1ccc(F)cc1` yielded a result_ITMP of 3.22%. `CC1(C)C[C@@H]1C(=O)N/C(=C\CCCCSC[C@H](N)C(=O)[O-])C(=O)O` was tested, and the result_ITMP was -1.62%. Work on `C[C@@H]1CC[C@H]2C(C)(C)[C@H]3C[C@@]12CC[C@@]3(C)O` yielded a result_ITMP of 4.78%. With `CCN1CCN(Cc2ccc(C(=O)Nc3ccc(C)c(Oc4ccc5c(c4)CC(=O)N5)c3)cc2C(F)(F)F)CC1` the result_ITMP was 99.1%. With `CN1CC[C@@H]2CN3CCc4cccc(c43)[C@@H]2C1` the result_ITMP was 5.83%. In the case of `COc1ccc(COc2ccc(Cc3cnc(N)nc3N)cc2OC)cc1`, the result_ITMP is reported as -3.18%. In the case of `O=c1[n-]c(=O)n(Cl)c(=O)n1Cl`, the result_ITMP is reported as -11.2%. Work on `Nc1ccc(S(=O)(=O)[O-])cc1` yielded a result_ITMP of -6.57%. `Nc1ncnc2c1ncn2C1O[C@H](COP(=O)(O)OP(=O)([O-])OP(=O)([O-])O)[C@@H](O)[C@H]1O` (stereo partly shown) showed a result_ITMP of 6.44%. With `CN1[C@@H]2CC[C@H]1C[C@@H](OC(c1ccccc1)c1ccccc1)C2` the result_ITMP was 35.6%. In the case of `Cc1cnc(Nc2ccc(OCCN3CCCC3)cc2)nc1Nc1cccc(S(=O)(=O)NC(C)(C)C)c1`, the result_ITMP is reported as 122%. `CC(C)(CO)[C@@H](O)C(=O)NCCC(=O)[O-]` was tested, and the result_ITMP was 1.43%. In the case of `Clc1ccc(N2CCN(Cc3c[nH]c4ncccc34)CC2)cc1`, the result_ITMP is reported as 1.68%. With `C[C@@H]1CN(CC(=O)Nc2ccc3c(c2)Cc2cccc(-c4cc(=O)cc(N5CCOCC5)o4)c2S3)C[C@H](C)O1` the result_ITMP was 4.24%. Work on `CNCCC=C1c2ccccc2CCc2ccccc21` yielded a result_ITMP of 64.4%. `CN1[C@@H](CC(=O)c2ccccc2)CCC[C@H]1C[C@H](O)c1ccccc1` gave a result_ITMP of 13.8%. `CC(=O)O[C@H]1CC[C@@]2(C)C(=CC[C@@H]3[C@@H]2CC[C@]2(C)C(c4cccnc4)=CC[C@@H]32)C1` was tested, and the result_ITMP was 2.09%. `C[C@@H]1CC2C3CCC4=CC(=O)C=C[C@]4(C)[C@@]3(F)[C@@H](O)C[C@]2(C)[C@@]1(O)C(=O)COP(=O)([O-])[O-]` (stereo partly shown) showed a result_ITMP of -3.97%. `OCCN1CCN(CCCN2c3ccccc3Sc3ccc(C(F)(F)F)cc32)CC1` gave a result_ITMP of 60.4%. In the case of `C[C@]12CC[C@@H]3c4ccc(OC(=O)N(CCCl)CCCl)cc4CC[C@H]3[C@@H]1CC[C@@H]2OP(=O)([O-])[O-]`, the result_ITMP is reported as -4.08%. `O=C(O)c1ccc(/C=C2\SC(=S)N(c3cccc(C(F)(F)F)c3)C2=O)cc1` was tested, and the result_ITMP was 0.16%. `O=C(c1ccc(-c2ccc(Cl)cc2)o1)N(Cc1ccccn1)c1ccc(N2CCNCC2)cc1` showed a result_ITMP of 104%. In the case of `O=C([O-])CN1CCN(CC(=O)[O-])CCN(C(CO)C(O)CO)CCN(CC(=O)[O-])CC1.[Gd+3]` (stereo not shown), the result_ITMP is reported as -1.16%. Molecule `OCCOCCN1CCN(C2=Nc3ccccc3Sc3ccccc32)CC1` has a result_ITMP of 22.1%. With `CCOC(=O)c1cc2ccc(O)cc2oc1=O` the result_ITMP was -3.11%. `CCN(CCCc1ccccc1)CCCc1ccccc1` was tested, and the result_ITMP was 58.9%. For `CCn1c2ccccc2c2cc(CNC)ccc21`, the result_ITMP was 73.3%. For `CCC(=O)O[C@H]1CCC2C3CCC4=CC(=O)CC[C@]4(C)C3CC[C@@]21C` (stereo partly shown), the result_ITMP was 5.62%. `Cc1ccc(-c2n[nH]c3c2C(c2cccc(O)c2)N(c2ccc(C(=O)O)cc2)C3=O)cc1` (stereo not shown) showed a result_ITMP of 0.62%. For `COC(=O)[C@@]12OC[C@]34[C@H]([C@@H](O)[C@@H]1O)[C@@]1(C)CC(=O)C(O)=C(C)[C@@H]1C[C@H]3OC(=O)[C@H](OC(=O)/C=C(\C)C(C)C)[C@@H]24`, the result_ITMP was -3.12%. With `N/C(=N\Cc1ccccc1)NC(=O)c1nc(Cl)c(N)nc1N` the result_ITMP was 17.2%. `O=c1[nH]c2ccccc2c(=O)n1CCCN1CCN(c2ccccc2)CC1` showed a result_ITMP of -3.31%. `CN1CCCCC1CCN1c2ccccc2Sc2ccc(S(C)=O)cc21` (stereo not shown) was tested, and the result_ITMP was -0.95%. Molecule `OCCN1CCN(CC/C=C2/c3ccccc3Sc3ccc(C(F)(F)F)cc32)CC1` has a result_ITMP of 83.6%. Molecule `OCCN1CCN(CC/C=C2/c3ccccc3Sc3ccc(Cl)cc32)CC1` has a result_ITMP of 17.9%. `CCn1c(-c2ccc(Cl)cc2)n[nH]c1=O` showed a result_ITMP of -4.76%. `CNC(=O)c1ccccc1Nc1cc(Nc2ccc(N3CCOCC3)cc2OC)ncc1C(F)(F)F` was tested, and the result_ITMP was 10.6%. With `Cc1ccc(NC(=O)c2ccc(CN3CCN(C)CC3)cc2)cc1Nc1nc(-c2cccnc2)cs1` the result_ITMP was 54%. In the case of `CCCCOc1ccc(C(=O)Nc2ccc(F)cc2F)cc1`, the result_ITMP is reported as -8.12%. Work on `Cn1nccc1Nc1nccc(-c2ccn([C@H](CO)c3ccc(Cl)c(F)c3)c(=O)c2)n1` [R4A_0003897_001 / SPE_A20830788] yielded a result_ITMP of 1.66%. `CCN(CC)CCOC(=O)C(c1ccccc1)C1CCCCC1` (stereo not shown) gave a result_ITMP of 52%. Work on `CO[C@@H]1[C@@H](OC(N)=O)[C@@H](O)[C@H](Oc2ccc3c([O-])c(NC(=O)c4ccc(O)c(CC=C(C)C)c4)c(=O)oc3c2C)OC1(C)C` yielded a result_ITMP of -3.28%. Work on `Cc1ccc(NC(=O)c2cccc(N(C)C)c2)cc1NC(=O)c1ccc(O)cc1` yielded a result_ITMP of -6.05%. `O=C(NO)c1ccc(O)c(O)c1` was tested, and the result_ITMP was -2.75%. `O=C(O)COc1nn(Cc2ccccc2)c2ccccc12` was tested, and the result_ITMP was 0%. `NC(N)=N/C(N)=N/CCc1ccccc1` was tested, and the result_ITMP was -1.11%.
